Data published in paper PMC5540273 (PLoS ONE, 2017).

test system: CSF1R-autoinhibited; conditions: concentration: 1 μM, replicates: in singlicate; n = 1
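Also: KINOMEscan kinase panel screen.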

SMILES	%Inh
COc1cc2nccc(Nc3ccc(NC(=O)c4ccc(C)cc4)c(O)c3)c2cc1OC.Cl [GW440132]	15%
Nc1ncnc2[nH]c(-c3ccccc3)nc12 [AH5015]	7%
Cl.NC(=O)c1cccc(Nc2nccc(Nc3ccc(Oc4cccc(Cl)c4)c(Cl)c3)n2)c1 [GW659008]	22%
COC(=O)c1c(-c2ccccc2)c2cc(OC)ccc2c(=O)n1Cc1ccccc1	20%
CN(C)CCN(C)C(=O)c1cc(-c2ccncc2)c(-c2ccc(Cl)c(O)c2)o1.Cl.Cl [SB-710397]	0%
CS(=O)(=O)c1ccc(-c2c(-c3ncn[nH]3)sc(N3CCOCC3)c2C#N)cc1	0%
CC(=O)Nc1nc2cnc(Nc3cc(NC(=O)c4cccc(CCC#N)c4)ccc3C)nc2s1	0%
COc1ccc(Nc2nccc(NCCNC(=O)Nc3ccccc3F)n2)cc1 [GSK1379901]	0%
CN1C(=O)C(Nc2ccc(Cl)c(C(=O)O)c2)=C(c2ccc(Cl)cc2)C1=O [SB-404290]	0%
Cn1cncc1-c1ccc2ncnc(Nc3ccc(OCc4ccccc4)cc3)c2c1 [GW320571]	0%
COc1cc2ncn(-c3cc(OCC4CCCO4)c(C(N)=O)s3)c2cc1OC (centres unmarked) [GSK204607]	3%
COc1ccccc1-c1ccc2c(NC(=O)C3CC3)n[nH]c2n1 [SB-711239]	30%
CSc1nn2c(=O)cc(N3CCOCC3)nc2n1Cc1cccc(C(F)(F)F)c1C [GSK2363608]	0%
Cc1c(Cn2ccn3c(=O)cc(N4CCOCC4)nc23)cccc1C(F)(F)F [GSK2289044]	0%
Cc1ccc(NC(=O)Nc2cccc(Cl)c2)cc1-c1ccc(C(=O)Nc2ccncc2)cc1 [GSK1398468]	12%
Cl.Oc1ccc(-c2nc(-c3ccccc3)[nH]c2-c2ccncc2)cc1 [SB-428218]	55%
C[C@@H]1CCCCN1c1cc(-c2ccc3c(N)n[nH]c3c2)nc(N)n1 [GSK2258759]	13%
COC(=O)c1c(-c2ccccc2)c2cc(C(=O)O)ccc2c(=O)n1Cc1ccccc1	0%

SMILES	%Inh
Cc1cccc(-c2nc(Nc3ccc4[nH]ncc4c3)c3ccccc3n2)n1 [GW857175]	33%
Nc1nc(-c2nccs2)c(-c2ccnc3ccccc23)s1 [GW693542]	0%
Cc1c(O)cccc1Nc1ccnc2ccc(C(F)(F)F)cc12.Cl [GW466413]	0%
O=C(Nc1ccc2c(c1)OCO2)NC1CCN(c2ccnc(Nc3ccc(F)cc3)n2)C1 (centres unmarked) [GSK1379724]	0%
Cc1ccccc1-n1cnc2c(N)ncnc21 [SKF-97510]	0%
Cc1ccc(C(=O)Nc2ccc(Nc3ccnc4cc(-c5ccccn5)ccc34)cc2O)cc1.Cl [GW440146]	0%
COc1ccc(Nc2nccc(-c3cccc(NC(=O)c4cc5cc(F)ccc5[nH]4)c3)n2)cc1 [GSK1229782]	57%
COc1cccc(-c2cc(-c3c[nH]nc3-c3ccccn3)ccn2)c1 [GW680338]	51%
Cc1cccc(-c2nc(-c3ccc(S(C)(=O)=O)cc3)sc2-c2ccnc(NCCc3ccccc3)c2)c1	1%
Clc1cc(Cl)cc(Nc2ccnc(Nc3cc(Cl)cc(Cl)c3)n2)c1 [GSK175726]	0%
O=C(Nc1n[nH]c2nc(-c3nccs3)c(Br)cc12)C1CC1 [SB-742251]	17%
O=C(Nc1n[nH]c2cc(-c3cccc(F)c3F)ccc12)C1CC1 [SB-733894]	0%
Cc1nnc(-c2ccc3occ(-c4ccc(S(C)=O)cc4)c3c2)[nH]1 (centres unmarked)	8%
Cc1cccc(-c2nc(C)cc(Nc3ccncc3)n2)n1 [GSK257997]	0%
NC(=O)c1nnc2ccccc2c1N	0%
O=c1cc(N2CCOCC2)nc2n(Cc3cccc(Cl)c3Cl)ccn12 [GSK2286295]	0%
CS(=O)(=O)c1ccc(-c2nc3n(c2-c2ccncc2)CCC3)cc1 [SKF-105942]	0%
COc1ccc(C2=C(Nc3cccc(C(=O)O)c3)C(=O)NC2=O)cc1 [SB-390765]	26%

test system: CSF1R; conditions: concentration: 1 μM, replicates: in singlicate; n = 1

SMILES	%Inh
COc1cc2nccc(Nc3ccc(NC(=O)c4ccc(C)cc4)c(O)c3)c2cc1OC.Cl [GW440132]	18%
Nc1ncnc2[nH]c(-c3ccccc3)nc12 [AH5015]	13%
Cl.NC(=O)c1cccc(Nc2nccc(Nc3ccc(Oc4cccc(Cl)c4)c(Cl)c3)n2)c1 [GW659008]	14%
COC(=O)c1c(-c2ccccc2)c2cc(OC)ccc2c(=O)n1Cc1ccccc1	51%
CN(C)CCN(C)C(=O)c1cc(-c2ccncc2)c(-c2ccc(Cl)c(O)c2)o1.Cl.Cl [SB-710397]	3%
CS(=O)(=O)c1ccc(-c2c(-c3ncn[nH]3)sc(N3CCOCC3)c2C#N)cc1	27%
CC(=O)Nc1nc2cnc(Nc3cc(NC(=O)c4cccc(CCC#N)c4)ccc3C)nc2s1	90.9%
COc1ccc(Nc2nccc(NCCNC(=O)Nc3ccccc3F)n2)cc1 [GSK1379901]	11%
CN1C(=O)C(Nc2ccc(Cl)c(C(=O)O)c2)=C(c2ccc(Cl)cc2)C1=O [SB-404290]	3%
Cn1cncc1-c1ccc2ncnc(Nc3ccc(OCc4ccccc4)cc3)c2c1 [GW320571]	0%
COc1cc2ncn(-c3cc(OCC4CCCO4)c(C(N)=O)s3)c2cc1OC (centres unmarked) [GSK204607]	5%
COc1ccccc1-c1ccc2c(NC(=O)C3CC3)n[nH]c2n1 [SB-711239]	0%
Cc1c(Cn2ccn3c(=O)cc(N4CCOCC4)nc23)cccc1C(F)(F)F [GSK2289044]	9%
Cc1ccc(NC(=O)Nc2cccc(Cl)c2)cc1-c1ccc(C(=O)Nc2ccncc2)cc1 [GSK1398468]	78%
Cl.Oc1ccc(-c2nc(-c3ccccc3)[nH]c2-c2ccncc2)cc1 [SB-428218]	10%
C[C@@H]1CCCCN1c1cc(-c2ccc3c(N)n[nH]c3c2)nc(N)n1 [GSK2258759]	2%
COC(=O)c1c(-c2ccccc2)c2cc(C(=O)O)ccc2c(=O)n1Cc1ccccc1	50%
Cc1cccc(-c2nc(Nc3ccc4[nH]ncc4c3)c3ccccc3n2)n1 [GW857175]	7%

SMILES	%Inh
Nc1nc(-c2nccs2)c(-c2ccnc3ccccc23)s1 [GW693542]	0%
Cc1c(O)cccc1Nc1ccnc2ccc(C(F)(F)F)cc12.Cl [GW466413]	0%
O=C(Nc1ccc2c(c1)OCO2)NC1CCN(c2ccnc(Nc3ccc(F)cc3)n2)C1 (centres unmarked) [GSK1379724]	0%
Cc1ccccc1-n1cnc2c(N)ncnc21 [SKF-97510]	6%
Cc1ccc(C(=O)Nc2ccc(Nc3ccnc4cc(-c5ccccn5)ccc34)cc2O)cc1.Cl [GW440146]	35%
COc1ccc(Nc2nccc(-c3cccc(NC(=O)c4cc5cc(F)ccc5[nH]4)c3)n2)cc1 [GSK1229782]	10%
COc1cccc(-c2cc(-c3c[nH]nc3-c3ccccn3)ccn2)c1 [GW680338]	0%
Cc1cccc(-c2nc(-c3ccc(S(C)(=O)=O)cc3)sc2-c2ccnc(NCCc3ccccc3)c2)c1	72%
Clc1cc(Cl)cc(Nc2ccnc(Nc3cc(Cl)cc(Cl)c3)n2)c1 [GSK175726]	3%
O=C(Nc1n[nH]c2nc(-c3nccs3)c(Br)cc12)C1CC1 [SB-742251]	0%
O=C(Nc1n[nH]c2cc(-c3cccc(F)c3F)ccc12)C1CC1 [SB-733894]	7%
Cc1nnc(-c2ccc3occ(-c4ccc(S(C)=O)cc4)c3c2)[nH]1 (centres unmarked)	5%
Cc1cccc(-c2nc(C)cc(Nc3ccncc3)n2)n1 [GSK257997]	0%
NC(=O)c1nnc2ccccc2c1N	14%
O=c1cc(N2CCOCC2)nc2n(Cc3cccc(Cl)c3Cl)ccn12 [GSK2286295]	25%
CS(=O)(=O)c1ccc(-c2nc3n(c2-c2ccncc2)CCC3)cc1 [SKF-105942]	0%
COc1ccc(C2=C(Nc3cccc(C(=O)O)c3)C(=O)NC2=O)cc1 [SB-390765]	18%
